Bioassay records deposited in PubChem by National Center for Advancing Translational Sciences (NCATS).
AmpC inh detg = qHTS Inhibitors of AmpC Beta-Lactamase (assay with detergent) | AmpC hydrolysis of nitrocefin, absorbance 480 nm, 0.01% Triton | P00811 | AID 485294, 2010 | 370,000 tested, 0.041% active | Potency, µM (series often up to 114 µM), for the others: at the highest dose activity change, negative = inhibition, most hits filed as inhibitors;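 also: 0% = no-compound wells and -100% = no-enzyme wells; nearly all actives have a fitted effect of over 25% in size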
Target sequence (P00811 whole entry, looked up): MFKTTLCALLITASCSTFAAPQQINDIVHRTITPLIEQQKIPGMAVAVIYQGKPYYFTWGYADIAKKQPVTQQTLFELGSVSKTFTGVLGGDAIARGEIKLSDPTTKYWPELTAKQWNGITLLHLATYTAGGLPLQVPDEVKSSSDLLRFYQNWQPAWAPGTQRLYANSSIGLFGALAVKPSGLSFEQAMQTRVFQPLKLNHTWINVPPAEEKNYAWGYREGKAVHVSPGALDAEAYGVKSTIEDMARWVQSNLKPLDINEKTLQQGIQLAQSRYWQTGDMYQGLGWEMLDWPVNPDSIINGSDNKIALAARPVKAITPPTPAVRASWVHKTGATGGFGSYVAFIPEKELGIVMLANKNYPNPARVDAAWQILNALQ
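AmpC (5.3 nM in the dispensed reagent) in 20 mM phosphate pH 7.0 with 0.01% (detergent screen) or 0.0001% Triton X-100 was preincubated with compounds for 15 min at room temperature. Nitrocefin was then added from an 800 uM solution, and hydrolysis was followed at 480 nm.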
Sm TGR block = qHTS Assay for the Inhibitors of Schistosoma Mansoni Peroxiredoxins; purified TGR, DTNB reduction, TNB absorbance 405 nm; Potency, µM (doses to about 114 µM), inactives show at the top dose activity change, negative = inhibition, actives largely listed as inhibitors; 360,000 tested, 3% active; also: % is scaled to controls: 0 for no effect and ±100 for the full control effect; nearly all actives have a fitted effect of over 60% in size
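TGR 20 nM + NADPH 100 uM (dispensed conc.), cpd preinc 15 min RT; start with NADPH (500 uM addition) then DTNB (15 mM addition). Kinetic TNB absorbance, 405 nm filter. Four-parameter Hill fit across titration.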
TbPYK inhibitor = qHTS of Trypanosoma Brucei Inhibitors. pyruvate kinase (Trypanosoma brucei), Q57TT1. 410,000 tested, 0.12% active. AID 624173, 2012. Potency, µM (doses to about 76.8 µM), inactives show at the top dose activity, negative = inhibition, actives largely listed as inhibitors. TbPYK enzyme, Kinase-Glo Plus ATP luminescence, 45 min; also: % is scaled to controls: 0 for no effect and ±100 for the full control effect; nearly all actives have a fitted effect of over 50% in size
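TbPYK + substrate in 50 mM TEA pH 7.2, 100 mM KCl, 10 mM MgCl2, 0.05% BSA, 0.01% Tween-20; cpd pinned; ADP 130 uM final; 45 min RT; Kinase-Glo Plus 10 min; luminescence endpoint.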
RE007 growth inh = qHTS Assay for Inhibitors of the HIV-1 protein Vpr. Potency, µM (doses to about 92.2 µM), for inactives: top-dose activity change, negative = less growth, actives largely listed as inhibitors. 360,000 tested, 0.21% active. S. pombe RE007 Vpr strain, BacTiter-Glo ATP luminescence, 24 h; active = well fitted falling curve with a large enough effect; inconclusive = small, poorly fitted or top-dose-only effect; inactive = no such curve, though single readings can be large or run the other way; also: % is scaled to controls: 0 for no effect and ±100 for the full control effect; nearly all actives have a fitted effect of over 50% in size
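Fission yeast strain RE007, carrying one chromosomally integrated HIV-1 vpr copy, was seeded at OD 0.01 in PMG+AL medium with 23 nL pinned compound. After 24 h at 30 °C and 99% humidity, viability was read by BacTiter-Glo luminescence.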
AmpC no deterg = qHTS Inhibitors of AmpC Beta-Lactamase (assay without detergent); AmpC nitrocefin hydrolysis, absorbance 480 nm, 0.0001% Triton; Potency, µM (titrated, usually from 57.1 µM), inactives show top-dose activity change, negative = inhibition, actives largely listed as inhibitors; 330,000 tested, 0.52% active; AID 485341, 2010;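 also: plate controls were no compound for no effect and no enzyme for full effect; nearly all actives have a fitted effect of over 20% in size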
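20 mM phosphate pH 7.0 + 0.01% (detergent screen) or 0.0001% Triton X-100; 5.3 nM AmpC reagent; cpd preinc 15 min RT; nitrocefin (800 uM stock) to start; A480 q20 s × 4 min; Activity was normalised to no-enzyme and no-compound control wells.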
SARS PLP yeast = qHTS of Yeast-based Assay for SARS-CoV PLP; Potency, µM (series often up to 32.9 µM), for inactives: top-dose activity, positive = growth rescue, most hits filed as activators; 330,000 tested, 0.19% active; S. cerevisiae expressing SARS-CoV PLpro, growth rescue; calls by dose curve; also: 0% is about no effect; nearly all actives have a fitted effect of over 55% in size
An asterisk follows results filed as active; [ ] = another dose, or the depositor's remark. The list is not random: actives were taken first. Their share in the collection is about 3.3%. Unless noted, calls follow the shape of the dose curve; as a rule, active = well fitted curve in the direction sought with a large enough effect; inconclusive = small, poorly fitted or top-dose-only effect, or another doubt; inactive = no such curve, though single readings can be large; an effect the other way counts as inactive or inconclusive. Potency is read from the fitted curve at half-maximal effect.

`Cc1cc(C)nc(N/N=C/C2=C(N3CCOCC3)C(=C/c3ccccc3)/CC2)n1` gave AmpC inh detg 3%, Sm TGR block inconclusive, TbPYK inhibitor -10%, AmpC no deterg 52% and SARS PLP yeast -21%.
CN1CCC(NC(=O)c2cccs2)CC1 was read as AmpC inh detg 2%, Sm TGR block -1%, TbPYK inhibitor 1%, RE007 growth inh 5%, AmpC no deterg 8.9µM* and SARS PLP yeast 9%.
COc1ccc(C(C(C(=O)c2ccco2)N2CCOCC2)N2CCOCC2)cc1 (stereo not given) was read as AmpC inh detg -15%, Sm TGR block 45µM*, TbPYK inhibitor 5%, RE007 growth inh -6%, AmpC no deterg -2% and SARS PLP yeast 13%.
For Cc1ccc(NC(=O)CSc2ccc(-c3cccs3)nn2)cc1Cl the results were AmpC inh detg -3%, Sm TGR block -9% and TbPYK inhibitor 1%.
For COc1ccc(Cl)cc1NC(=O)COC(=O)CC(C)(C)CC1=NS(=O)(=O)c2ccccc2N1 the results were AmpC inh detg -6%, Sm TGR block -18% and TbPYK inhibitor -1%.
Cc1ccc(S(=O)(=O)N2CCCC(c3nc(-c4ccc(C)o4)no3)C2)cc1 (stereo not given) was read as AmpC inh detg -13%, Sm TGR block -14%, TbPYK inhibitor -24%, RE007 growth inh -2%, AmpC no deterg -17% and SARS PLP yeast -4%.
Screening O=C1N=c2ccc(Br)cc2=C1c1sc(=S)n(NS(=O)(=O)c2ccccc2)c1O returned AmpC inh detg 3%, Sm TGR block 11µM*, TbPYK inhibitor -4%, RE007 growth inh -17%, AmpC no deterg -58% and SARS PLP yeast 0%.
Cc1ccc(C)c(CSc2nc3ncccc3[nH]2)c1 was read as AmpC inh detg -6%, Sm TGR block 1% and TbPYK inhibitor -6%.
`CCCCc1nc2ccccc2n2c(-c3ccc(C)cc3)c3c(=O)n(C)c(=O)n(C)c3c12` gave AmpC inh detg 15%, Sm TGR block 9% and TbPYK inhibitor -4%.
`Cc1oc2c(c(C)cc3oc(=O)c(CC(=O)NCCc4ccc(Cl)cc4)c(C)c32)c1C` gave AmpC inh detg -1%, Sm TGR block 10% and TbPYK inhibitor -2%.
For C=CCN1C(=O)C(Cc2ccc(Br)cc2)S/C1=N\N=C\c1ccco1 (stereo not given) the results were AmpC inh detg -12%, Sm TGR block inconclusive, TbPYK inhibitor -5%, RE007 growth inh 11%, AmpC no deterg -29% and SARS PLP yeast -5%.
For COc1ccc(/C=N/NC(=O)c2ccc(-c3ccccc3)cc2)cc1O the results were AmpC inh detg -8%, Sm TGR block -1%, TbPYK inhibitor 4%, RE007 growth inh -1%, AmpC no deterg 35µM* and SARS PLP yeast -3%.
Screening CCc1ccc(-c2nc(CSCC(=O)NCc3ccc(C)cc3)c(C)o2)cc1 returned AmpC inh detg inconclusive, Sm TGR block -17% and TbPYK inhibitor -1%.
For Cc1cc(-c2onc(C)c2C(=O)N/N=C/c2ccccc2)no1 the results were AmpC inh detg -3%, Sm TGR block 0%, TbPYK inhibitor 0%, RE007 growth inh -6%, AmpC no deterg -7% and SARS PLP yeast -2%.
Screening Cc1ccc(NC(=O)c2cccc3c(=O)c4c([nH]c23)CCCC4)c(C)c1 returned AmpC inh detg -6%, Sm TGR block 4% and TbPYK inhibitor 0%.
For O=C(O)/C=C/C(=O)Nc1ccccc1-c1ccccc1 the results were AmpC inh detg 9%, Sm TGR block 10µM*, TbPYK inhibitor -5%, RE007 growth inh -29%, AmpC no deterg -10% and SARS PLP yeast -37%.
COc1ccc(-c2nnc(C3CCN(C(=O)c4ccccc4F)CC3)o2)cc1 was read as AmpC inh detg -7%, Sm TGR block 0% and TbPYK inhibitor inconclusive.
For COc1ccc(/C=C2\C(=O)ON=C2c2ccccc2)cc1OC the results were AmpC inh detg -12%, Sm TGR block inconclusive, TbPYK inhibitor inconclusive, RE007 growth inh 6%, AmpC no deterg -29% and SARS PLP yeast 2%.
For CC(C)(C)C(=O)Cn1ncc(Cl)c(Cl)c1=O the results were AmpC inh detg 4%, Sm TGR block 40µM*, TbPYK inhibitor 0%, RE007 growth inh -1%, AmpC no deterg 0% and SARS PLP yeast 1%.
Screening CC(C)c1ccc(CN(C(=O)c2ccco2)C2CCS(=O)(=O)C2)cc1 (stereo not given) returned AmpC inh detg -10%, Sm TGR block 5%, TbPYK inhibitor -2%, RE007 growth inh 8%, AmpC no deterg 49% and SARS PLP yeast -1%.
Screening O=C(NCCC(=O)N(Cc1ccco1)Cc1cccs1)c1ccccc1Cl returned AmpC inh detg -4%, Sm TGR block 45µM*, TbPYK inhibitor 0%, RE007 growth inh 0%, AmpC no deterg 16% and SARS PLP yeast 8%.
For O=C(NP(=O)(N1CCOCC1)N1CCOCC1)C1=C(N2CCOCC2)/C(=C\c2ccccc2)CC1 the results were AmpC inh detg -14%, Sm TGR block 3.2µM*, TbPYK inhibitor -8%, RE007 growth inh -28%, AmpC no deterg -13% and SARS PLP yeast -2%.
`Cc1ccc(N2C(=O)NC(=O)/C(=C/c3cnc(-c4ccccc4)nc3)C2=O)cc1C` gave AmpC inh detg -18%, Sm TGR block 1.8µM*, TbPYK inhibitor 16%, RE007 growth inh -14%, AmpC no deterg -22% and SARS PLP yeast 13µM*.
For CCc1nnc(NC(=O)CCS(=O)(=O)c2ccccc2)s1 the results were AmpC inh detg -13%, Sm TGR block 22µM*, TbPYK inhibitor -7%, RE007 growth inh -13%, AmpC no deterg -4% and SARS PLP yeast 0%.
Screening Cc1sc2ncn(CC(=O)N3CCN(c4ccc(F)cc4)CC3)c(=O)c2c1S(=O)(=O)N1CCCCC1 returned AmpC inh detg 3%, Sm TGR block 2% and TbPYK inhibitor 4%.
